Measurements: PubChem BioAssay (NCI)
Compounds without any hit were thinned out: in the full panel of roughly 83,000, 20% have a hit.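 48-hour exposure, single concentration, 96-well plates; percent growth endpoint where 0 means no net growth. Active: below 10.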 Values without a mark were called inactive. Calls of active or inactive are those of the source.

System: MALME-3M melanoma
Experiment: NCI-60 one-dose screen, 48 h (100 = growth as untreated, 0 = no growth, -100 = all killed)
Conditions: 10 µM unless noted

Compared with `CCCCCSB(SCCCCC)c1ccccc1`, `CCSC1=CC(=O)c2ccccc2C1=O` is lower in growth: 101% for the first, 14% for the second.

Compared with `c1ccc(CNc2ccc3nc(CCC4CCCCC4)[nH]c3c2)cc1`, `O=P(O)(O)OCC1OC(n2cnc3c(NCc4ccccc4)ncnc32)C(O)C1O` (stereo unspecified) is higher in growth: 58.3% for the first, 80.9% for the second.

First: S=c1ssnc1-c1cccs1
Second: COc1ccc(Cc2cnc(NC(=O)c3sc4ccccc4c3Cl)s2)cc1
The growth of the first is higher: 66.3% for the first, 56.6% for the second.

Compared with `O=C(/C=C/c1ccc(Br)cc1)c1ccc(-n2cc(CN3CCN(c4cc5c(cc4F)c(=O)c(C(=O)O)cn5C4CC4)CC3)nn2)cc1`, `O=C(CCCCCCN1CC(=O)N2[C@@H](c3ccc(Cl)cc3)c3[nH]c4ccccc4c3C[C@H]2C1=O)NO` is lower in growth: 102% for the first, 37.2% for the second.

First: N#C/C(=C\c1ccc(Cl)cc1Cl)C(=O)Nc1ncc(Cc2ccc(Cl)c(Cl)c2)s1
Second: O=C(CSc1nnc2sc(Nc3cccc(Cl)c3)nn12)c1ccc(F)cc1
The growth of the first is lower: 93% for the first, 116% for the second.

Compared with `N#Cc1c(-c2cccc([N+](=O)[O-])c2)cc(-c2ccc(Nc3nc(Nc4ccc(F)cc4)nc(Nc4ccc(F)cc4)n3)cc2)nc1N`, `COc1ccc(C2=Nc3c(N)ncnc3NC(c3cccc(Nc4ccnc5cc(C(F)(F)F)ccc45)c3)C2)cc1` (stereo unspecified) is lower in growth: 94.7% for the first, 72.3% for the second.

First: CCCC(O)Cn1ncc(C(=O)OCC)c1NC(=O)NCc1cccc(F)c1 (stereo unspecified)
Second: C#CCn1cnc2c(Nc3cccc(NC(=O)CCl)c3)ncnc21
The growth of the first is higher: 97.6% for the first, 34.4% for the second.

First: COc1cc2c3c(c1O)-c1ccccc1[C@@H]1OC(=O)N(CC2)[C@H]31
Second: COc1cc(C(=O)c2c(-c3ccccc3)oc3c(OC)cccc23)cc(OC)c1O
The growth of the first is higher: 103% for the first, 47.4% for the second.

Compared with `C/C(=C(/c1ccc(Cl)cc1)c1ccc(OCCCN(C)C)cc1)c1ccc(Cl)cc1`, `COc1cc(-c2nc3occn3c2-c2ccnc(NCCCNS(=O)(=O)c3ccccc3)n2)ccc1F` is lower in growth: 96.4% for the first, 18.4% for the second.

Going from `Cc1cc(C(=O)Nc2cc(Nc3ncccc3-c3ncnc4nc[nH]c34)ccc2F)cc(C(F)(F)F)c1` to `Nc1c(C(=O)Nc2cccc3ncccc23)sc2nc3c(cc12)C(=O)CCC3`, the growth falls from 108% to 74.8%.

Going from `CCOC(=O)NN1CC(O)=C(c2nc(-c3ccc(Br)cc3)cs2)C1=N` to `Cn1cc(-c2nn3cc(-c4ccccc4)nc3s2)c2ccccc21`, the growth falls from 112% to 55.3%.

First: C[C@H]1[C@H](C)CC[C@]2(C(=O)O)CC[C@]3(C)C(=CC[C@@H]4[C@@]5(C)C[C@@H](Cc6cn([C@@H]7O[C@H](CO)[C@@H](O)[C@H](O)[C@H]7O)nn6)[C@H](O)C(C)(C)[C@@H]5CC[C@]43C)[C@H]12
Second: CCOC(=O)CSc1nc2sc3c(c2c(=O)n1-c1ccc([N+](=O)[O-])cc1)CCCCC3
The growth of the first is higher: 108% for the first, 77.7% for the second.

Going from `CCC/C(=N\NC(N)=O)C(OC)OC` to `COc1cc2oc(-c3cccc(NC(=O)c4ccc5c(c4)OCO5)c3)cc(=O)c2c(OC)c1OC`, the growth falls from 99.5% to 76.4%.

`CCCCCCCCn1ccc2cc(NC(=O)Cn3cc(CN4CCC(C)CC4)nn3)ccc21` was tested, and the growth was -70.5% (active).
For `O=C1C(Cl)=C(NCCN2CCOCC2)C(=O)c2ncccc21`, the growth was -79.3% (active).
For `O=C(Nc1ccc(F)cc1)Nc1ccccc1CNc1nc(Nc2ccc(OCCN3CCCC3)cc2)ncc1Cl`, the growth was -29.3% (active).
In the case of `COC(=O)c1ccc2c(c1)c1c(C)c3ccncc3c(C)c1n2C`, the growth is reported as 5.36% (active).
`C=C1C(=O)O[C@H]2[C@H]1CC/C(CNC(=O)c1cc3ccccc3[nH]1)=C\CC[C@@]1(C)O[C@@H]21` was tested, and the growth was -28.9% (active).
In the case of `CCN(CC)CCCNCc1cc(-c2ccccc2)nc2cc(Cl)ccc12`, the growth is reported as -66.4% (active).
`COc1cc2nc(Nc3cccc(F)c3)nc(Nc3cc(C)[nH]n3)c2cc1OC` was tested, and the growth was -98.1% [20 µM] (active).
With `O=C1c2cc3c(cc2-c2c1c1ccc(Cl)cc1c(=O)n2C[C@H](O)CO)OCO3` the growth was -26.7% (active).
In the case of `COC1=CC(c2ccc[nH]2)=N/C1=C\c1[nH]c(C)c(CC(=O)OCc2ccccc2)c1C`, the growth is reported as -67.9% (active).
In the case of `C=C1C(=O)O[C@H]2[C@H]1CC/C(COC(=O)NCCCCCCCCNC(=O)OC/C1=C/CC[C@@]3(C)O[C@H]3[C@H]3OC(=O)C(=C)[C@@H]3CC1)=C\CC[C@@]1(C)O[C@@H]21`, the growth is reported as -64.4% (active).
